High-throughput results as filed in PubChem BioAssay.
Shown are actives, neighbours in structure and some others; about 3.4% of the full set was active somewhere.
Tau fibril ThT = qHTS for Inhibitors of Tau Fibril Formation, Thioflavin T Binding. Microtubule-associated protein tau (Homo sapiens), P10636. recombinant tau K18 P301L, heparin-induced fibrillization, ThT fluorescence. Potency, µM (titrated, usually from 57.4 µM), usual class: inhibitors. actives 2.1% (n = 270,000). AID 1460, 2008; further: nearly all actives have a fitted effect of over 55% in size
Target sequence (P10636 561-689 P618L limits assumed): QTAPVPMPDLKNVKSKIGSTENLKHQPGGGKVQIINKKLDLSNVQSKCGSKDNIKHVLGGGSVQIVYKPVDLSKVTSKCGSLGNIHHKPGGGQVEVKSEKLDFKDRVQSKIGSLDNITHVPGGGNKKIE
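Tau K18 P301L fragment (15 uM unlabeled plus 0.24 uM Alexa 594-labeled) in 100 mM sodium acetate pH 7 with compound, fibrillization induced by 20 uM heparin for 6 hr at 37 C. Thioflavin T (30 uM) added, fluorescence read after 1 hr (ex 450, em 510 nm).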
Tau fluor cs = Counterscreen qHTS for Inhibitors of Tau Fibril Formation, Fluorescence Polarization; tau K18 P301L Alexa594 fluorescence, heparin fibrillization; actives 0.93% (n = 280,000); AID 1463, 2008; Potency, µM (highest dose often 57.7 µM); further: nearly all actives have a fitted effect of over 55% in size
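Human tau K18 P301L (15 uM unlabeled, 0.24 uM Alexa 594-labeled) in 100 mM sodium acetate pH 7 with 20 uM heparin, 6 hr at 37 C. ThT 30 uM added, 1 hr ambient; Alexa 594 FP and total fluorescence read at 555/632 nm.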
Tau FP inhib = qHTS for Inhibitors of Tau Fibril Formation, Fluorescence Polarization; Potency, µM (series often up to 57.7 µM), usual class: inhibitors; K18 P301L tau heparin fibrillization, Alexa594 FP, 6 h; actives 0.39% (n = 280,000); AID 1468, 2008; Microtubule-associated protein tau (Homo sapiens), P10636; further: nearly all actives have a fitted effect of over 55% in size
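Steps: dispense K18 P301L tau (15 uM plus 0.24 uM Alexa 594 tracer, final) in pH 7 sodium acetate; add compound; add heparin (20 uM final); incubate 6 hr, 37 C; add ThT (30 uM final); after 1 hr ambient, read FP.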
KDM4E inh = qHTS Assay for Inhibitors of Human Jumonji Domain Containing 2E (JMJD2E); Lysine-specific demethylase 4E (Homo sapiens), B2RXH2; JMJD2E catalytic domain, FDH-coupled NADH fluorescence (FDH is formaldehyde dehydrogenase); Potency, µM (titrated, usually from 57.1 µM), hits mostly inhibitors; actives 1.6% (n = 230,000); AID 2147, 2009; active means well fitted inhibition curve with a large enough effect, not every such curve was filed as active; inconclusive means small, poorly fitted or top-dose-only effect, or another doubt; inactive means no such curve, though single readings can be large or run the other way; further: nearly all actives have a fitted effect of over 50% in size
Target sequence (B2RXH2 1-337 limits assumed): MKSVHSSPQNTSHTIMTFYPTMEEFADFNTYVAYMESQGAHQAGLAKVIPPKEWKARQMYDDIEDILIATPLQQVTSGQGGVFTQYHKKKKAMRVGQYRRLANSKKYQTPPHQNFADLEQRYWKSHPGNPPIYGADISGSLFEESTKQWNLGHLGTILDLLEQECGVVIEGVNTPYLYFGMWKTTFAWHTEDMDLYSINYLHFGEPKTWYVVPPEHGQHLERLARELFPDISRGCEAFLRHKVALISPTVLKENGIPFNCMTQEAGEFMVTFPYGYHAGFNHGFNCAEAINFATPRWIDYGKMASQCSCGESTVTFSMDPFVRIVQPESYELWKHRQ
RGS12 GoLoco inh = qHTS Assay for Inhibitors of RGS12 GoLoco Motif Activity (Red Fluorophore) | Guanine nucleotide-binding protein G(i) subunit alpha-1 (Homo sapiens), P63096 | Gai1:RGS12 GoLoco peptide FP, rhodamine, 10 min | Potency, µM (highest dose often 61.6 µM), actives largely listed as inhibitors | actives 0.44% (n = 230,000); active means well fitted inhibition curve with a large enough effect, not every such curve was filed as active; inactive means no such curve, though single readings can be large or run the other way; further: nearly all actives have a fitted effect of over 30% in size
A number is an active result; n = inactive; u = inconclusive; x = no result given; [ ] = dose if it differs, or a comment. Unless noted, the call rests on the fitted dose curve; in most records, active means well fitted curve in the direction sought with a large enough effect; inconclusive means small, poorly fitted or top-dose-only effect, or another doubt; inactive means no such curve, though single readings can be large; an effect the other way counts as inactive or inconclusive.

SMILES	Tau fibril ThT	Tau fluor cs	Tau FP inhib	KDM4E inh	RGS12 GoLoco inh
CCOC(=O)c1cc(-c2ccc(F)cc2)n(CCC(=O)NC2CCC(C)CC2)c1C (stereo not drawn)	n	n	n	x	x
COc1cccc(NS(=O)(=O)c2ccc3[nH]cc(C(=O)NCCc4ccc(C)cc4)c(=O)c3c2)c1	n	u	u	x	x
COc1cccc(Cn2c(=O)cc(C)c3c(C)nn(-c4ccc(C)cc4)c32)c1	n	n	n	x	x
COc1cc(O)c2c(=O)c(O)c(-c3ccc(O)c(O)c3)oc2c1	5µM	20µM[quencher]	n	22µM	n
Cc1c(C(=O)N(Cc2ccc(N(C)C)cc2)Cc2ccco2)oc2cc(Br)ccc12	n	u	u	x	x
COc1cc(CNC(C)(C)CO)cc(Br)c1OCc1ccc(Cl)cc1	n	n	n	n	n
COc1cc(O)c2c(=O)c3c(OC)c(O)ccc3oc2c1	13µM	u	n	u	n
CCOC(=O)N1CCc2c(sc3c2c(=O)n(Cc2ccccc2)c(=O)n3Cc2ccccc2Cl)C1	n	n	n	x	x
COc1ccc(NC(=S)NNc2ccc(S(=O)(=O)Nc3ccccc3C(=O)O)cc2[N+](=O)[O-])cc1	12.6µM	10µM[quencher]	u	u	n
C=CCN1C(=O)/C(=N/n2cnnc2)c2ccccc21	u	n	n	n	n
Cc1ccc(C2C(/C=C3/SC(=S)NC3=O)=C(c3cccs3)Oc3ccccc32)cc1 (stereo not drawn)	13µM	u	n	n	n
Cc1ccc2nc(N3CCN(c4cccc(C(F)(F)F)c4)CC3)c3nnnn3c2c1	n	n	n	x	x
N#CC1=C2SCN(Cc3ccccc3)CN2C(=O)CC1c1ccccc1F (stereo not drawn)	u	n	u	n	n
S=C(Nc1ccc2cn[nH]c2c1)Nc1ccc(Cl)cc1Cl	16µM	u	n	u	n
CCOc1cccc(C2CC(=O)Nc3cc4c(cc32)OCCO4)c1 (stereo not drawn)	n	n	n	x	x
COc1cc2[nH]c(=O)n(Cc3ccc(C(=O)N4CCN(c5cc(Cl)ccc5C)CC4)cc3)c(=O)c2cc1OC	n	u	u	x	x
CCOC(=O)c1ccc(NC(=S)NCCc2ccccc2)cc1	u	u	n	n	x
Nc1cccc(-c2nc3ccc(N)cc3s2)c1	u	u	n	u	n
O=C(NO)c1ccccc1O	n	n	n	10µM	n
O=C(/C=C\c1ccco1)Nc1ccc(N2CCN(C(=O)c3ccccc3)CC2)cc1	11µM	u	n	n	n
CCOC(=O)c1[nH]c2ccc(OC)cc2c1NC(=O)/C=C/c1ccc2c(c1)OCO2	n	n	n	n	n
COc1ccc(-c2nc(-c3ccccc3)c(-c3ccc(F)cc3)[nH]2)c(OC)c1C	u	u	n	x	x
CCn1c(=O)c2cc(C(=O)NCCCN3CCN(c4ccc(F)cc4)CC3)sc2c2ccccc21	u	u	n	x	x
O=C(O)c1ccc(N2CCCCC2)cc1	n	n	n	n	n
CCc1ccccc1NC(=O)Cn1c(=O)n(-c2ccc(C)c(C)c2)c(=O)c2oc3ccccc3c21	n	n	n	x	x
SMILES	Tau fibril ThT	Tau fluor cs	Tau FP inhib	KDM4E inh	RGS12 GoLoco inh
O=[N+]([O-])c1cc(Cl)c2cccnc2c1O	10µM	n	n	13µM	n
Cc1ccccc1C1C2=C(Nc3[nH]n(-c4ccccc4)c(=O)c31)c1ccccc1C2=O (stereo not drawn)	14.1µM	u	n	n	n
COC(=O)/C(=C1\OC(=O)C(c2ccccc2)C1=O)c1ccccc1 (stereo not drawn)	u	n	n	n	n
Cc1ccc(C)c(N2CCN(C(=O)C3CCN(c4nc(-c5ccc(C(C)C)cc5)no4)CC3)CC2)c1	u	n	n	x	x
O=C1/C(=C\c2ccc(O)c(O)c2)C(c2ccccc2)=NN1c1ccccc1	u	u	n	14µM	n
O=C(Nc1ccc(Br)c(C(F)(F)F)c1)c1ccc(C(F)(F)F)cc1	x	n	22µM	n	n
COc1ccc(OC)c(NC(=S)NCc2cccs2)c1	n	n	n	n	n
Oc1c(C(c2ccccn2)N2CCCCC2)cc(Cl)c2cccnc12 (stereo not drawn)	u	n	n	u	n
CCCCn1c(/N=C/c2c[nH]c3ccccc23)nc2ccccc21	n	22µM[quencher]	u	n	n
Nc1ccc(N2CCN(c3ccc(Cl)c(Cl)c3)CC2)cc1	15.8µM	u	n	n	n
N#Cc1ccc(NC(=O)Nc2cccc(C#N)c2)cc1	u	u	u	n	n
Oc1ccc(/C(Cc2ccccn2)=N\Nc2ccccc2)c(O)c1	u	11µM[quencher]	n	u	n
O=[N+]([O-])c1ccc(Cl)c2cccnc12	n	n	n	n	n
COc1cc(/C=N/N=C(/N)c2nonc2N)cc(Br)c1OCc1cccc(C)c1	u	u	28µM	n	n
CCCCn1c(NC(=O)c2ccc(Br)o2)c(S(=O)(=O)c2ccccc2)c2nc3ccccc3nc21	18µM	n	u	u	n
CCCOP(=O)(c1ccc(N(C)C)cc1)C(O)c1ccncc1 (stereo not drawn)	n	n	n	17.8µM	n
